Source: PubChem BioAssay (EPA / NIEHS)
Inconclusive results are not listed. Activity calls are given as the source filed them. The calls were made as follows, unless noted: active = hit-call score of the fitted dose curve at least 0.9, where 1 is the maximum; inactive = score below 0.9.

What was measured:
[1] = CCTE_Shafer_MEA_acute_spike_number: CCTE's Neural Acute Assay for Total Number of Spikes, Shafer Lab (AID 2284008);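 as to AC50: curve fitted for decrease in spike count so AC50 reflects inhibitors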
Outline: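 Total spike count from 40 min recordings before and during compound exposure (0.03-40 uM), given as per-well percent change. Cortical cultures from rat, DIV 13 or 15, 37 C; adaptive detection threshold 8x rms noise.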

[2] = CCTE_Shafer_MEA_acute_firing_rate_mean: CCTE's Neural Acute Assay for Mean Firing Rate, Shafer Lab (AID 2284009);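 also: analyzed for loss of signal so actives lower firing rate relative to DMSO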
Outline: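 Spontaneous spiking of primary rat cortical networks, DIV 13/15, 37 C. Compound 0.03-40 uM, n ≥3 wells; 40 min baseline vs 40 min treated. Endpoint fitted in loss-of-signal direction against DMSO.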

[3] = CCTE_Harrill_HTTr_Viability_MCF7: CCTE's 6-hour Cell Viability Assessment for the High-Throughput Transcriptomics (HTTr) Platform, in MCF-7 cells cultured in DMEM + 10% fetal bovine serum, Harrill Lab (AID 2284010)
Outline: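 Propidium iodide exclusion, imaged by high-content analysis, gauged viability after a six-hour exposure across eight concentrations. Cells were MCF-7 grown in DMEM with 10% fetal bovine serum; fits run in both directions against DMSO.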

[4] = CCTE_Harrill_HTTr_CellCount_MCF7: CCTE's Cell Proliferation Assessment for the High-Throughput Transcriptomics (HTTr) Platform, Harrill Lab (AID 2284012; active = hit-call score of the fitted dose curve at least 0.9, where 1 is the maximum;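 also: cells exposed to compound for six hours; intended direction is loss of nuclei count meaning fewer cells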)
Outline: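 Cell count from high-content imaging of Hoechst-labeled nuclei serves as viability/growth readout. Chemicals were applied to MCF-7 cells in eight concentrations for six hours, with fitting in both directions relative to DMSO.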

[5] = CCTE_Shafer_MEA_acute_burst_number: CCTE's Neural Acute Assay for Single-Electrode Bursts, Shafer Lab (AID 2284013)
Outline: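 Burst totals were derived with adaptive spike detection (8x rms threshold) on filtered signals from rat cortical cultures; change relative to pre-treatment baseline after 40-min compound exposure (0.03-40 uM) was fitted in the negative direction against DMSO.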

[6] = CCTE_Shafer_MEA_acute_burst_duration_mean: CCTE's Neural Acute Assay for Mean Burst Duration, Shafer Lab (AID 2284014);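 also: hits are decreases in mean burst duration relative to DMSO controls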
Outline: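 Acute exposure of mature rat cortical networks (DIV 13 or 15) grown on microelectrode arrays to 0.03-40 uM compound. Mean burst duration compared with the 40-min pre-dose baseline over a 40-min post-dose recording at 37 C.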

[7] = CCTE_Shafer_MEA_acute_per_burst_spike_number_mean: CCTE's Neural Acute Assay for Average Number of Spikes Per Burst, Shafer Lab (AID 2284015);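 also: hits are decreases in mean spikes per burst versus baseline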
Outline: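 Read-out: percent change in mean spikes per burst, each well's post-exposure 40-min recording versus its own 40-min baseline. Rat cortical cultures, DIV 13 or 15, compounds 0.03-40 uM; DMSO is negative control, loss-of-signal fitting.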

[8] = CCTE_Shafer_MEA_acute_interburst_interval_mean: CCTE's Neural Acute Assay for Mean Interburst Interval, Shafer Lab (AID 2284016);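 also: percent change of mean interburst interval versus each well's own pre-dose baseline; curves fitted for decrease in interburst interval relative to DMSO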
Outline: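 Rat cortical cultures, DIV 13/15; 20 min equilibration, 40 min baseline, compound 0.03-40 uM, 40 min re-recording, 37 C. Spikes detected at 8x rms noise (300-5000 Hz band-pass). Endpoint: % change in interburst interval, fitted in loss direction vs DMSO.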

[9] = CCTE_Shafer_MEA_acute_burst_percentage_mean: CCTE's Neural Acute Assay for Percentage of Spikes in a Burst, Shafer Lab (AID 2284017);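 as to AC50: curve fitted for loss of signal so potency reflects decreased burst percentage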
Outline: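 Rat cortical cultures, DIV 13/15, 37 C. Spikes detected at 8x rms noise (300-5000 Hz band-pass). Burst spikes/total spikes averaged across electrodes per well; % change post- vs pre-treatment (40 min each), loss-of-signal fit vs DMSO.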

[10] = CCTE_Shafer_MEA_acute_burst_percentage_std: CCTE's Neural Acute Assay for Standard Deviation of Burst Percentage, Shafer Lab (AID 2284018);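 also: fitted in the negative direction so actives lower burst percentage SD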
Outline: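 Primary rat cortical neurons on 16-electrode MEA wells were recorded 40 min at baseline (DIV 13 or 15), then 40 min after compound (0.03-40 uM), at 37 C. Well value is SD across electrodes of spikes-in-bursts/total spikes; endpoint is percent change, DMSO-referenced.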

[11] = CCTE_Shafer_MEA_acute_per_network_burst_spike_number_mean: CCTE's Neural Acute Assay for Average Number of Spikes in a Network Burst, Shafer Lab (AID 2284019);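 as to AC50: curve fitted for loss of signal so actives reduce spikes per network burst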
Outline: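 Acute exposure of rat primary cortical networks (DIV 13/15) on MEAs; adaptive spike detection at 8x rms noise, 37 C. Percent change in spikes per network burst after 40 min with compound (0.03-40 uM), negative direction vs DMSO.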

[12] = CCTE_Shafer_MEA_acute_per_network_burst_spike_number_std: CCTE's Neural Acute Assay for Standard Deviation of Number of Spikes in a Network Burst, Shafer Lab (AID 2284020);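 also: fitted for decrease in spike-number SD versus DMSO so actives lower it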
Outline: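 Acute MEA exposure, rat cortical neurons, 0.03-40 uM. Per-well % change versus own baseline; DMSO as negative control.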

[13] = CCTE_Shafer_MEA_acute_per_network_burst_electrodes_number_mean: CCTE's Neural Acute Assay for Mean Number of Electrodes in a Network Burst, Shafer Lab (AID 2284021);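 also: curves fitted for decreases only so hits reduce electrodes per burst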
Outline: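 Percent change from baseline was computed as mean electrode count per network burst, comparing 40 min recordings before and during compound (0.03-40 uM) exposure. Cultures were rat cortical neurons at DIV 13 or 15, recorded on MEAs at 37 C with an adaptive 8x rms threshold.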

[14] = CCTE_Shafer_MEA_acute_network_burst_percentage: CCTE's Neural Acute Assay for Percentage of Network Bursts, Shafer Lab (AID 2284022);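 also: curves fitted for loss so actives lower network burst percentage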
Outline: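 Network burst percentage (spikes in network bursts divided by total spikes) recorded at 37 C over 40 min baseline and 40 min after compound, 0.03-40 uM, in rat cortical cultures at DIV 13 or 15. Analysed as percent change from baseline versus DMSO.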

[15] = CCTE_Shafer_MEA_acute_cross_correlation_area: CCTE's Neural Acute Assay for Area of Cross Correlation, Shafer Lab (AID 2284024);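 also: rat primary cortical neuron networks on 48-well MEA at DIV 13 or 15 with 40 min exposure; area under pooled inter-electrode spike cross-correlation near zero lag as percent change from own baseline; curves fitted for loss of cross-correlation area so actives lower synchrony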
Outline: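 Percent change in well-wide cross-correlation area (window around zero lag) between 40 min baseline and 40 min post-compound recordings, 37 C; rat cortical cultures on MEA at DIV 13 or 15, dosed 0.03-40 uM, wells needing >/= 10 active electrodes.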

[16] = CCTE_Shafer_MEA_acute_cross_correlation_HWHM: CCTE's Neural Acute Assay for Cross Correlation at Half Width at Half Maximum, Shafer Lab (AID 2284026);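 also: percent change per well from pre-dose baseline in spike cross-correlogram half width; hits are a decrease in cross-correlogram half width relative to DMSO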
Outline: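 Per-well percent change in cross-correlogram half width at half maximum, derived from 40-min recordings before and after compound (0.03-40 uM) at 37 C. Cultures were rat cortical neurons, DIV 13 or 15, with adaptive spike detection at 8x rms.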

[17] = CCTE_Shafer_MEA_acute_synchrony_index: CCTE's Neural Acute Assay for Synchrony, Shafer Lab (AID 2284027);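 also: network synchrony index of spontaneous spiking in primary rat cortical neurons on MEAs; fitted for loss of signal so actives lower synchrony relative to DMSO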
Outline: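 The synchrony index is taken as percent change per well between a 40 min baseline and a 40 min recording with compound (0.03–40 uM), at 37C. Rat cortical cultures on multiwell MEAs at DIV 13 or 15, spike threshold 8× rms noise.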

[18] = CCTE_Harrill_HTTr_Apoptosis_MCF7: CCTE's 6-hour Apoptosis Assessment for the High-Throughput Transcriptomics (HTTr) Platform, in MCF-7 cells cultured in DMEM + 10% fetal bovine serum, Harrill Lab (AID 2284011)
Outline: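 High-content imaging of CellEvent Caspase 3/7 Green signal follows a six-hour exposure, with eight concentrations per chemical. MCF-7 cells grown in DMEM plus 10% fetal bovine serum; activity fitted in both directions against DMSO.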

Measured: AC50

CN1CCN(c2ccccc2/C=C2\SCCN(c3ccc(Cl)c(Cl)c3)C2=O)CC1
inactive: [5] | [7] | [8] | [10] | [12] | [13] | [14] | [15]
active: [1] 10.3 µM | [2] 10.5 µM | [3] 73.7 µM | [4] 77.1 µM | [6] 32 µM | [9] 0.128 µM | [11] 0.207 µM | [16] 3.97 µM | [17] 34 µM

NC(=O)N(O)[C@@H]1C=C[C@H](Oc2cccc(Oc3ccc(F)cc3)c2)C1
active: [6] 18.5 µM | [7] 10 µM | [8] 2.69 µM | [9] 12.9 µM | [12] 10 µM | [16] 10 µM | [17] 10 µM
not listed: [3] | [18]
inactive: all other assays above

CC(C)(C)c1cc(C(C)(C)C)c(O)c(C(C)(C)C)c1
active: [17] 0.167 µM
not listed: [3] | [4] | [18]
inactive: all other assays above

Cc1cc(CCN2CCN(c3nsc4ccccc34)CC2)cc2c1NC(=O)CC2(C)C
active: [1] 8.94 µM | [2] 8.94 µM | [4] 92.2 µM | [6] 8.81 µM | [7] 20 µM | [8] 5.98 µM | [9] 32.1 µM | [12] 7.3 µM | [13] 32.4 µM | [16] 20 µM | [17] 33.4 µM
inactive: [5] | [10] | [11] | [14] | [15]

C[C@@H]1C[C@H]2[C@@H]3CCC4=CC(=O)C=C[C@]4(C)[C@@]3(F)[C@@H](O)C[C@]2(C)[C@@]1(O)C(=O)COP(=O)(O)O
inactive: [3] | [4]

CC(C)CCCCCCOC(=O)CCCCC(=O)OCCCCCCC(C)C
not listed: [3]
inactive: all other assays above

OCCC(F)(F)C(F)(F)C(F)(F)C(F)(F)C(F)(F)C(F)(F)C(F)(F)C(F)(F)F
not listed: [4]
inactive: all other assays above
